Some targets named below: CHI3L1; CLCN5; CIRBP; CLDN16.
Experiment in all cases: pooled miR-30 sensor sort-seq; sequence = guide strand
What all share (details): shRNA
Note: reference of the scale not given here.

ATAATTAGTATGGTCACTGTGT displayed a sensor-assay potency score (higher = more potent) in the assay with CHI3L1 of -0.0223. TAGTCAGTGTTGCTGAATCTGT: in the assay with CHI3L1, the sensor-assay potency score (higher = more potent) was -1.28. TATAACAGGATACTTGCCCAAC: the sensor-assay potency score (higher = more potent) with CLCN5 is -1.3. Same read-out and setting: with TCTTATGAGCAAACTCTTCTTT the figure was -0.0775; with TGCTATAGCACCAACAGCCATG, -1.3; with TTTATTGGTAATCTCTCGGTGC, 0.182.

Consider AACTGTCGTAACTGTCTCTGTA, for which the sensor-assay potency score (higher = more potent) with CIRBP was determined as 0.0143. TTTGCTTGTGTTGAAACGGTTC returned a sensor-assay potency score (higher = more potent) in the assay with CLCN5 of -0.272. As to AAGAATAATACAAACAGGCTGT, the sensor-assay potency score (higher = more potent) with CLDN16 was found to be 0.277. In turn, TCAAACCAGCTAACGAACCTGA yielded a sensor-assay potency score (higher = more potent) in the assay with CLCN5 of -0.258. Sequence TTGAAATCATCATAGGTCCCTA displayed a sensor-assay potency score (higher = more potent) with CLCN5 of -0.0127. The same measure, in the same setting: next, TATATGCTTTAACACATCCTTT: -1.04. In the case of AATATCTGCAGTAATCATCAAC, in the assay with CLDN16, the sensor-assay potency score (higher = more potent) was -0.661. Still for that read-out and setting: with TAGAATATCTGCAGTAATCATC the figure was -0.742.

With TACACATCAACAGCATACCACA, the sensor-assay potency score (higher = more potent) in the assay with CLDN16 was -1.23. TCACTGTAGCCACCACTCTGAC came in with a sensor-assay potency score (higher = more potent) in the assay with CIRBP of -1.45. TTTAACACATCCTTTTTGGTAA yielded a sensor-assay potency score (higher = more potent) in the assay with CLCN5 of -0.176. As for TCTTTCACAACCACCACTTCAG, the sensor-assay potency score (higher = more potent) with CIRBP is -0.118. As for TTAAAAAGATATAAGCAGCAGG, in the assay with CLDN16, the sensor-assay potency score (higher = more potent) is -0.367. Same read-out and setting: with AAATATATTGTGCAAAACCAAA the figure was -1.81. On to TTCCACAGTCATACTGTCCTGA, for which the sensor-assay potency score (higher = more potent) with CLCN5 is 0.719. The sequence TAACTGTCGTAACTGTCTCTGT came in with a sensor-assay potency score (higher = more potent) with CIRBP of 0.0429.

In turn, TCGTCAATGTTCTCAAAGGTGA gave a sensor-assay potency score (higher = more potent) in the assay with CIRBP of -0.799.

In turn, TTTACTTTTTCTCACGCCCTGC displayed a sensor-assay potency score (higher = more potent) with CLDN16 of -0.567. Turning to TTGAGGGGAAAATAGTAGCTGA, the sensor-assay potency score (higher = more potent) with CLCN5 was -0.729.

Consider TTGGTGTCAAAACTCAGCCCTC, for which, in the assay with CIRBP, the sensor-assay potency score (higher = more potent) is -0.687. On to TTTCATCACATCCATTGCCAGG, for which the sensor-assay potency score (higher = more potent) with CLCN5 was -1.34. TATAGTAATGACAATTTTCAGT yielded a sensor-assay potency score (higher = more potent) with CLCN5 of -0.57. Sequence TTTGTGACGCATTCCCACCAGA registered a sensor-assay potency score (higher = more potent) in the assay with CLDN16 of -0.822. The sequence TTCCTGTATTTGTTGAAGCAGT gave a sensor-assay potency score (higher = more potent) with CLCN5 of -0.859.

(Values after the OligoGym collection.)
